Only some compounds are listed: those with a hit (about 1.4% of all), similar ones and a draw of the others.
MOR-DOR ag = OPRM1-OPRD1 heterodimerization agonism. actives 0.3% (n = 340,000). activation, % at 9.3 µM. AID 504326. cells, luminescence. P35372+P41143;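 note: 0% = vehicle-treated cells and 100% = reference agonist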
HTR5A inv ctr = inverse agonist of human HTR5A in OPRM1-OPRD1 counter-screen | P47898 | HTR5A cell line, luminescence, inverse agonism | inhibition, % at 9.3 µM | actives 0.083% (n = 340,000); in the data active = inhibition mostly above about 23%, no sharp cut-off; inactive = mostly below about 18%;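 note: 0% = cells with DMSO and 100% = no-cell wells with DMSO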
Target sequence (P47898 whole entry, looked up): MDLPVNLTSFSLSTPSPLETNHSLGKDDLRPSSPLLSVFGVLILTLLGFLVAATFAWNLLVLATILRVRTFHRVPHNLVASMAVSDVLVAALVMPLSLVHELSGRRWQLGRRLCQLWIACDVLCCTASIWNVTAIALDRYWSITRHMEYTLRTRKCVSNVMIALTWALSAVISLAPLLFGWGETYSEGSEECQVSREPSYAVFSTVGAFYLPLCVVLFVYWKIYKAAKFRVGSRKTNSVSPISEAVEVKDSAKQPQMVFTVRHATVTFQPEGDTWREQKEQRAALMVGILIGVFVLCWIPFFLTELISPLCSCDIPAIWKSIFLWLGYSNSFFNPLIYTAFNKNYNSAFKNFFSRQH
MIN6 prolif = MIN6 beta-cell proliferation induction | MIN6 cells proliferation, ATPlite luminescence, 48 h; cells starved in 0.2% serum; 100% = growth in 10% serum | proliferation, % at 10 µM | actives 0.29% (n = 330,000) | AID 2380;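 active = compounds whose signal lies at least 3.5 SD above the mean of all wells on their plate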;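 note: 0% = DMSO-treated cells in low-serum medium and 100% = 10% serum control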
p-CIP stab down = compounds decreasing mouse p/CIP protein stability | Q05BA5 | F442A p/CIP-EGFP cells, EGFP fluorescence, 16 h | decrease of EGFP signal, % at 10 µM | actives 0.01% (n = 290,000) | AID 1984;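 active = EGFP signal decrease of at least 30% at 10 µM or well 3 SD below plate mean, unless failing retest; inactive = the rest, including hits failing retest or dose response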
HTR5A ag = counter-screen for OPRM1-OPRD1 agonists: human HTR5A agonism. P47898. HTR5A agonist assay, luminescence, cell-based. activation, % at 9.3 µM. actives 0.61% (n = 340,000). AID 504692; in the data active = activation mostly above about 9.5%, no sharp cut-off; inactive = mostly below about 7.6%;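 note: 0% = cells with vehicle only and 100% = reference agonist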
MOR-DOR inv ag = inverse agonist of human OPRM1-OPRD1 heterodimerization. inhibition, % at 9.3 µM. cell-based MOR-DOR heterodimer luminescence, inverse agonism. actives 0.21% (n = 340,000); in the data active = inhibition above about 22%, passing the limit was not always enough;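 note: 0% = cells with DMSO and 100% = wells without cells with DMSO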
MOR-DOR ag conf = OPRM1-OPRD1 heterodimer agonism, confirmation; shares compounds with MOR-DOR ag; cells, MOR-DOR heterodimerization, luminescence complementation; activation, % at 9.3 µM; actives 45% (n = 830);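 note: 0% = vehicle-treated cells and 100% = reference agonist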
HTR5A ag counter = HTR5A agonism, opioid heterodimer counter-screen | HTR5A agonist counterscreen, cell luminescence | activation, % at 9.3 µM | shares compounds with MOR-DOR ag | AID 504905 | actives 8% (n = 830); in the data active = activation above about 17%;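 note: 0% = vehicle-treated cells and 100% = reference agonist response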
* marks the source's active call; other numbers are inactive results; i = inactive; x = no result shown. Cut-off read from the data, not from the text of the source, unless noted: active = activation above about 18%; inactive = the rest.

SMILES	MOR-DOR ag	HTR5A inv ctr	MIN6 prolif	p-CIP stab down	HTR5A ag	MOR-DOR inv ag	MOR-DOR ag conf	HTR5A ag counter
CC(=O)c1sc(N/N=C/c2cccc(O)c2)nc1C	-3	11	1	-29	-4	16	x	x
Cc1cn(CC(=O)NCCN2CCOCC2)c(=O)[nH]c1=O	-3	-14	x	x	4	12	x	x
COCC1CCN(Cc2cn(-c3ccccc3F)nc2-c2cc(C)sc2C)CC1	42*	-12	-2	-9	-1	-216	55*	5
COCCN(C(=O)C1CC(=O)N(Cc2ccccc2)C1)c1nc(-c2ccc([N+](=O)[O-])cc2)cs1 (stereo unspecified)	127*	15	-7	x	-4	i	154*	1
Cc1ccc(NC(=O)CSc2nc3c([nH]c4ccccc43)c(=O)n2C)cc1	31*	-7	-6	-5	3	-185	-4	1
CC(Sc1ncccn1)C(=O)N1CCc2ccccc21 (stereo unspecified)	-1	-5	-1	x	-1	6	x	x
COc1ccc(C2/C(=C(/O)c3ccc4c(c3)CC(C)O4)C(=O)C(=O)N2CCCn2ccnc2)cc1OC (stereo unspecified)	-2	-5	x	x	1	11	x	x
CC1(CCc2ccccc2)NC(=O)N(CC(=O)Nc2ccc(OC(F)F)cc2)C1=O (stereo unspecified)	2	-2	-4	x	1	-9	x	x
O=C1OC[C@H](Cc2ccc3c(c2)OCO3)/C1=C\c1ccc2c(c1)OCO2	1	-11	-4	x	-4	-3	x	x
O=C(c1sc2ccccc2c1Cl)N(Cc1ccccc1Cl)C1CCS(=O)(=O)C1 (stereo unspecified)	52*	-12	-4	1	4	-275	18*	4
CCn1cc(CN2CCC(n3nccc3NC(=O)CCc3ccccc3)CC2)cn1	31*	-5	-3	-9	1	-176	18	0
COc1ccc(NC(=O)CN(C)C(=O)c2oc3c(ccc4ccccc43)c2C)cc1	1	-14	-4	x	6	-5	x	x
CC(/C=N/n1c(-c2cccnc2)n[nH]c1=S)=C\c1ccccc1	0	-3	0	-3	1	0	x	x
COc1ccc(/C=C2/SC(=S)N(CCCC(=O)N3CCN(C)CC3)C2=O)cc1	0	7	-5	-4	-3	2	x	x
Cn1nc(OCc2ccccc2)ccc1=O	-2	-16	2	12	0	14	x	x
CN(C)S(=O)(=O)c1ccc(NC(=O)CN2C(=O)NC(Cc3ccccc3)C2=O)cc1 (stereo unspecified)	-3	8	-2	x	-2	14	x	x
COc1ccc(NC(=O)N(C)C[C@H]2Oc3c(NC(=O)c4nc5ccccc5s4)cccc3C(=O)N([C@@H](C)CO)C[C@H]2C)cc1	-3	-6	-5	x	3	16	x	x
COc1ccc(/C=N/NC(=O)COc2ccc(Cl)cc2Cl)cc1Cn1nc(C)cc1C	28*	7	3	-7	11	-194	1	5
CC(C)Cn1nc(C(=O)NCc2ccccc2CN2CCCC2)c2ccccc2c1=O	163*	-7	-1	x	3	i	4	1
CC(C(=O)NC1(C#N)CCCCC1)N(C)CC(=O)Nc1ccc(Cl)c(Cl)c1 (stereo unspecified)	4	-11	-3	x	4	-15	x	x
Oc1ccc(C23CCCC2C2(CCCC2)c2ccc(O)cc2O3)c(O)c1 (stereo unspecified)	6	4	-8	x	-1	-23	x	x
CN1C(=O)CCC2(c3ccccc3)CC=C(O)C=C12 (stereo unspecified)	-3	-8	x	x	2	13	x	x
CC[C@@H](C)[C@@H]1CN([C@@H](C)CN2CCC[C@H]2CN2C(N)=NC[C@@H]2Cc2ccccc2)C(=N)N1CCc1ccc(Cl)c(Cl)c1	-1	-20	-4	x	-12	7	x	x
Brc1ccc(NC2=Nc3ccccc3CC2)cc1	26*	4	-2	-2	1	-165	230*	7
O=C1[C@@H](Oc2ccccc2)[C@@H](c2ccccc2)N1c1ccccc1	4	-7	x	x	2	-16	x	x
SMILES	MOR-DOR ag	HTR5A inv ctr	MIN6 prolif	p-CIP stab down	HTR5A ag	MOR-DOR inv ag	MOR-DOR ag conf	HTR5A ag counter
O=C(O)C1C(c2ccccc2)c2ccccc2C(O)C1CO (stereo unspecified)	-2	5	x	x	-2	9	x	x
CC(=O)C1=C(c2ccc(Br)cc2)C(=O)c2ccccc2C1=O	33*	-28	x	-6	11	-178	26*	11
O=C(NCCc1cccc(Cl)c1)c1ccc(OC2CCN(Cc3ccccn3)CC2)cc1	65*	-14	-2	20	4	-324	0	-1
O=C(CCl)N(CCCNC(=O)C(F)(F)F)c1ccc([N+](=O)[O-])cc1	18*	-8	-4	-8	-1	-94	28*	29*
Cc1ccc(C(=O)OCC(=O)NC(C)C2CC3CCC2C3)cc1N (stereo unspecified)	-2	-13	1	x	5	7	x	x
CCOC(=O)C1=C(Cc2ccc(F)cc2)C(=O)c2ccccc2C1=O	18*	0	-6	-41	5	-100	2	27*
COc1cc2cc3c(N)c(C(=O)Nc4sc(C)c(C)c4C#N)sc3nc2cc1OC	117*	-10	-4	-6	7	i	22*	0
COc1cc2nc(Nc3cccc(F)c3)nc(N)c2cc1OC	27*	-10	-6	1	3	-128	-3	-7
CCC1CCCCN1CCN1C(=O)C2C(C(=O)Nc3ccc(OC)cc3)C3C=CC2(O3)C1C(=O)NC1CCCCC1 (stereo unspecified)	34*	-4	-2	9	2	-180	2	-19
O=C(O)c1cccc(NC2=C(Cl)C(=O)c3ccccc3C2=O)c1	22*	3	x	-10	-1	-143	8	3
O=C(CSc1ccc(Cl)cc1)Nc1ccc(-c2nc3ccccc3[nH]2)cc1	32*	4	-2	2	13*	-144	171*	6
CCOc1ccc(-c2nnc(SCC(=O)Nc3ccc4c(c3)c3ccccc3n4CC)n2N)cc1	33*	-2	1	-11	1	-177	24*	19*
CCOC(=O)C1(CCOc2ccccc2)CCN(Cc2ccc(OC)c(O)c2)CC1	77*	2	-5	4	-1	-368	75*	3
